Compound activity from PubChem BioAssay.
ClpP mod = qHTS Assay for Activators of ClpP. ATP-dependent Clp protease proteolytic subunit (Bacillus subtilis (strain 168)), P80244. purified B. subtilis ClpP, FRET peptide cleavage, 20 min. Potency, µM (doses to about 57.5 µM). actives 1.9% (n = 340,000). AID 651965, 2013; active means well fitted falling curve with a large enough effect; inconclusive means small, poorly fitted or top-dose-only effect; inactive means no such curve, though single readings can be large or run the other way; further: the source files actives as falling curves though it sought activators and does not explain the sign; nearly all actives have a fitted effect of over 65% in size
Target sequence (P80244 whole entry, looked up): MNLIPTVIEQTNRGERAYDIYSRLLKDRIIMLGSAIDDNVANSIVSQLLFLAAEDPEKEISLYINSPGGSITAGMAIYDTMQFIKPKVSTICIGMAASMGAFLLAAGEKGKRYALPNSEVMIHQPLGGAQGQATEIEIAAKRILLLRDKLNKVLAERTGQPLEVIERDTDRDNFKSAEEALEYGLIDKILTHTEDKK
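Buffer: 100 mM Tris/HCl pH8, 100 mM KCl, 0.05% low protease BSA, 2.5% glycerol, 0.01% Tween-20. ClpP 10 microg/mL final; 20 min RT; delta FRET normalized to ADEP and DMSO controls.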
TDP1 block = qHTS Assay for Inhibitors of Tyrosyl-DNA Phosphodiesterase (TDP1); Potency, µM (titrated, usually from 130 µM), actives largely listed as inhibitors; recombinant TDP1, AlphaScreen DNA substrate cleavage; actives 0.28% (n = 350,000); further: nearly all actives have a fitted effect of over 40% in size
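Enzyme-compound mixtures sat 15 min at room temperature, followed by a 5 min reaction with 15 nM final substrate and 10 min with AlphaScreen beads. Recombinant human Tdp1 was used at 1 nM final.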
DT40 TDP1 no CPT = qHTS for Inhibitors of human tyrosyl-DNA phosphodiesterase 1 (TDP1): qHTS in cells in absence of CPT | DT40 Tdp1-/- hTDP1 cells, no CPT, ATP luminescence, 48 h | Potency, µM (doses to about 46.2 µM), actives largely listed as inhibitors | actives 15% (n = 420,000); further: nearly all actives have a fitted effect of over 55% in size
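Cells were dispensed at 400 per well, compounds added by pin tool, plates incubated ≥48 hr at 37 °C, then CellTiter-Glo added for 30 min at room temperature before luminescence reading. Line: DT40 Tdp1-/- complemented with hTDP1; camptothecin omitted.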
TDP1 cell CPT = qHTS for Inhibitors of human tyrosyl-DNA phosphodiesterase 1 (TDP1): qHTS in cells in presence of CPT; Potency, µM (doses to about 46.2 µM), most hits filed as inhibitors; actives 12% (n = 420,000); chicken DT40 Tdp1-/-;hTDP1 cells + 20 nM CPT, ATP luminescence, 48 h; further: nearly all actives have a fitted effect of over 55% in size
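Cell growth measured by CellTiter-Glo luminescence after a minimum 48 h, 37 C compound exposure with 20 nM CPT in Tdp1-knockout DT40 cells stably expressing hTDP1, seeded 400/well; qHTS titration format.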
Large screens that a line does not name were inactive. The list is not random: actives were taken first. Their share in the collection is about 17%. Unless noted, the call rests on the fitted dose curve; in most records, active means well fitted curve in the direction sought with a large enough effect; inconclusive means small, poorly fitted or top-dose-only effect, or another doubt; inactive means no such curve, though single readings can be large; an effect the other way counts as inactive or inconclusive.

C=C(C)CNC(=S)N/N=C/C1=CCC2CC1C2(C)C (stereo not drawn)	DT40 TDP1 no CPT 7.3µM, TDP1 cell CPT 7.3µM
COC(=O)CC(=O)CSc1nc2cc(C(=O)NCC(C)C)ccc2c(=O)n1CCc1ccccc1	DT40 TDP1 no CPT 21µM, TDP1 cell CPT inconclusive
CC(C)=CCC12Oc3cc(O)ccc3C1(O)Oc1cc(O)c([C@H]3C=C(C)CC(c4ccc(O)cc4O)[C@H]3C(=O)c3ccc(O)cc3O)c(O)c1C2=O (stereo partly drawn)	DT40 TDP1 no CPT 25.9µM, TDP1 cell CPT inconclusive (no result: TDP1 block)
CC(C)COc1ccc(C(=O)OC2CC(C)(C)OCC2CN(C)C)cc1 (stereo not drawn)	ClpP mod 20µM, DT40 TDP1 no CPT inconclusive, TDP1 cell CPT inconclusive
COc1ccc(C(=O)OCC(=O)NCc2ccc3c(c2)OCO3)cc1S(=O)(=O)N1CCOCC1	none
O=C(CSc1nnc(Nc2ccccc2F)s1)NC(=O)CN1CCCC1=O	TDP1 block 14µM
CCOC(=O)c1cccc(Nc2ncnc3ccccc23)c1	DT40 TDP1 no CPT 13µM, TDP1 cell CPT inconclusive
O=C(c1ccc2c(c1)N(Cc1ccc(Cl)cc1)C(=O)c1ccccc1S2(=O)=O)N1CCCC1	DT40 TDP1 no CPT 26µM, TDP1 cell CPT 21µM
CC(C)Oc1ccc(CNS(=O)(=O)c2cnc(N)nc2)cc1	none
COc1cccc(-c2cncnc2N(C)Cc2ccco2)c1	none (no result: ClpP mod, TDP1 block)
CCCN(CCO)C1CCN(CCc2ccccc2)CC1	none
CC(C)C(=O)Nc1cccc(C(=O)Nc2cc([N+](=O)[O-])ccc2Cl)c1	DT40 TDP1 no CPT inconclusive
CCc1nc2ccc(C(=O)NCCCN(C)C)cn2c1N(C)Cc1ccc(OC)cc1	DT40 TDP1 no CPT inconclusive, TDP1 cell CPT inconclusive (no result: TDP1 block)
N#CC1=C(N)Oc2ccccc2C12C(=O)Nc1n[nH]c(-c3ccccc3)c12 (stereo not drawn)	DT40 TDP1 no CPT inconclusive
CC(=O)Nc1cccc(OCCOc2cccc([N+](=O)[O-])c2)c1	none (no result: TDP1 block)
Cc1nc(N2CCN(C(=O)c3ccco3)CC2)c2c3c(sc2n1)CC(C)CC3 (stereo not drawn)	DT40 TDP1 no CPT 16µM, TDP1 cell CPT 21µM
O=C(Cc1ccc(Cl)cc1)Nc1ncc([N+](=O)[O-])s1	none (no result: ClpP mod)
Clc1ccc(-c2cc3ccccc3nc2N2CCCC2)cc1	ClpP mod inconclusive, DT40 TDP1 no CPT 18.4µM, TDP1 cell CPT inconclusive (no result: TDP1 block)
CC(=O)c1cccc(NC(=O)CCc2c(C)nc3c(-c4ccc(F)cc4)c(C)nn3c2C)c1	DT40 TDP1 no CPT inconclusive, TDP1 cell CPT 2.6µM
CC(=O)c1cn(CC(=O)Nc2ccccc2C(F)(F)F)c2ccccc12	DT40 TDP1 no CPT inconclusive, TDP1 cell CPT inconclusive (no result: TDP1 block)
c1csc(CNc2nc(NCC3CCCCC3)c3sccc3n2)c1	DT40 TDP1 no CPT 9.2µM, TDP1 cell CPT 5.8µM (no result: TDP1 block)
CCOC(=O)C1CCN(C(=O)c2ccc(NC(=O)c3nsc4ccccc34)cc2)CC1	DT40 TDP1 no CPT inconclusive, TDP1 cell CPT 21µM
COc1ccccc1CNS(=O)(=O)c1cc(Br)cc2c1N(C(=O)C1CC1)CC2	DT40 TDP1 no CPT inconclusive, TDP1 cell CPT inconclusive
Cc1cc(C(=O)COC(=O)CNC(=O)c2ccco2)c(C)n1Cc1ccco1	DT40 TDP1 no CPT inconclusive
O=C(Nc1nc(OCC(F)(F)F)cnc1/C=C\c1ccccc1)c1ccccc1	DT40 TDP1 no CPT inconclusive (no result: TDP1 block)
C[C@@H]1CCCCO[C@H](CN(C)S(=O)(=O)c2ccc(F)cc2)[C@@H](C)CN([C@H](C)CO)C(=O)c2cc(NC(=O)Nc3ccc(C(F)(F)F)cc3)ccc2O1	DT40 TDP1 no CPT 8.2µM, TDP1 cell CPT 9.2µM (no result: TDP1 block)
COc1ccc2[nH]c3c(c2c1)CCN1C(=O)N([C@@H](C)C(=O)NCCc2ccc(OC)c(OC)c2)C(=O)[C@]31C	DT40 TDP1 no CPT 15µM, TDP1 cell CPT 23µM (no result: TDP1 block)
N=C1C(c2nc3ccccc3c(=O)[nH]2)=C(O)CN1c1ccccc1	none (no result: ClpP mod, DT40 TDP1 no CPT, TDP1 cell CPT)
Cc1sc2ncn(CC(=O)N3CCN(c4ccccc4)CC3)c(=O)c2c1S(=O)(=O)N1CCC(C)CC1	DT40 TDP1 no CPT 23.1µM, TDP1 cell CPT inconclusive
CC(=O)Nc1ccc(NC(=O)COc2cc(O)c3c(c2)OC(C)(C)CC3=O)cc1	DT40 TDP1 no CPT inconclusive, TDP1 cell CPT inconclusive (no result: TDP1 block)
CCOC(=O)COn1c(-n2nc(C)cc2C)nc2ccccc2c1=O	DT40 TDP1 no CPT 26µM, TDP1 cell CPT inconclusive (no result: TDP1 block)
CN(C(=O)CN1C(=O)/C(=C/c2ccc(F)cc2)SC1=S)C1CCS(=O)(=O)C1 (stereo not drawn)	DT40 TDP1 no CPT inconclusive, TDP1 cell CPT inconclusive
N#CCCN(C(=O)c1ccc2c(=O)n3c(nc2c1)CCCCC3)c1ccccc1	TDP1 cell CPT inconclusive
Cc1ccc(C)c(C(=O)Nc2nc3ccccc3[nH]2)c1	DT40 TDP1 no CPT 2.3µM, TDP1 cell CPT inconclusive (no result: ClpP mod)
CCOC(=O)[C@]12CCCC=C1N(CCC1=CCCCC1)C(=O)[C@H](CC(=O)NCc1ccccc1)C2	DT40 TDP1 no CPT 16.4µM, TDP1 cell CPT inconclusive (no result: TDP1 block)
CCCCCCCCCCCCCCCC[n+]1ccc(CC(O)c2c(C)[nH]c3ccccc23)c2ccccc21 (stereo not drawn)	DT40 TDP1 no CPT 1.26µM, TDP1 cell CPT 1.58µM (no result: TDP1 block)
Cc1ccc(C(=O)N2CCN(CCc3ccncc3)CC2)cc1	none
CSc1nc(NCc2ccco2)c2ccccc2n1	ClpP mod inconclusive, DT40 TDP1 no CPT inconclusive, TDP1 cell CPT inconclusive
COc1ccc(CNC(=O)C23CC4CC(CC(Br)(C4)C2)C3)cc1	none (no result: ClpP mod)
COc1ccc(CCNC(=O)[C@H](C)N2C(=O)N3CCc4c([nH]c5ccccc45)[C@@]3(C)C2=O)cc1	DT40 TDP1 no CPT 16µM, TDP1 cell CPT 21µM (no result: TDP1 block)
CCN(CC)S(=O)(=O)c1cc(C(=O)Nc2ccccc2[N+](=O)[O-])ccc1Cl	DT40 TDP1 no CPT 16µM, TDP1 cell CPT inconclusive
COc1ccc(-c2cc(N3CCN(CCO)CC3)n3nccc3n2)cc1	none (no result: TDP1 block)
O=C(c1ccccc1)N1CCC(c2nc(-c3ccc(S(=O)(=O)N4CCOCC4)cc3)no2)CC1	DT40 TDP1 no CPT inconclusive, TDP1 cell CPT inconclusive
CCc1ccc(NC(=O)CSc2nc(-c3ccc(C)cc3)nc3c2Cc2c(CO)cnc(C)c2O3)cc1	TDP1 block inconclusive
O=C(Nc1ccc(O)c2c(=O)cc(-c3cccc(Cl)c3)oc12)c1cccc(Cl)c1	DT40 TDP1 no CPT 8.2µM, TDP1 cell CPT 7.3µM (no result: TDP1 block)
COCCN1C(=O)Cc2c1nc(N)c1c(N)nc(N3CCN(c4ccc(F)cc4)CC3)c(C#N)c21	DT40 TDP1 no CPT 2.1µM, TDP1 cell CPT 8.2µM
O=C1CCc2ccc(OCCCCN3CCN(c4cccc(Cl)c4Cl)CC3)cc2N1	DT40 TDP1 no CPT 14.6µM, TDP1 cell CPT 16.4µM
O=C(Nc1ccncc1)Nc1ccc(Cl)cc1Cl	DT40 TDP1 no CPT inconclusive, TDP1 cell CPT 18µM
COc1ccc(-c2nc(N)nc(C(F)(F)F)c2-c2ccccc2OC)c(O)c1	DT40 TDP1 no CPT 23.1µM, TDP1 cell CPT inconclusive (no result: TDP1 block)
CCOC(=O)C1=C(N)Oc2ccc3ccccc3c2C1c1cccc(O)c1 (stereo not drawn)	DT40 TDP1 no CPT inconclusive (no result: TDP1 block)
CCOC(=O)c1cccc(NC(=O)c2cn(-c3cccc(OC)c3)c(=O)c3ccccc23)c1	none
CCCCC1CCc2[nH]nc(C(=O)O)c2C1 (stereo not drawn)	none
COc1cc(NC(=O)c2ccc(C(C)(C)C)cc2)c(OC)cc1NC(=O)CN1CCCCC1	DT40 TDP1 no CPT 20.6µM, TDP1 cell CPT inconclusive (no result: ClpP mod)
CCOc1ccc(-c2cnc(NCc3ccc(OC)cc3OC)n2C)cc1	DT40 TDP1 no CPT inconclusive, TDP1 cell CPT inconclusive
CC(C)(C)c1ccc(C(=O)NCCc2csc3nc(-c4ccccc4F)nn23)cc1	DT40 TDP1 no CPT inconclusive, TDP1 cell CPT 21µM
